# Assay outcomes from PubChem.
# A selection: hits, their analogues and other compounds. The true share with any hit is near 2.9%.
# Wnt act: Wnt/beta-catenin pathway activators, primary screen, cell-based, plate reader, single point; Wnt/beta-catenin reporter cell assay, activator; activation, % at 9.35 µM; 1.2% of 300,000 active; AID 743398, 2014; in the data active means activation above about 30%, passing the limit was not always enough;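 further: 0% = neutral control wells and 100% = positive control wells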
# PfHsp90 yeast 2: growth inhibition of PfHsp90-expressing yeast, primary screen, antimalarial PfHsp90 inhibitor project, S. cerevisiae, BacTiter-Glo luminescence, single point, set 2. BacTiter-Glo ATP, 48 h; yeast lacking PDR1 and PDR3 efflux regulators. inhibition, % at 9.4 µM. 0.32% of 310,000 active. AID 504621, 2011;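 active means every replicate shows inhibition above about 80%, whatever the replicate mean, limit read from the data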;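 further: 0% = DMSO neutral controls and 100% = 20 µM radicicol positive controls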
# NSD2 HMT inh: NSD2 histone methyltransferase inhibitors, primary screen, biochemical, AlphaScreen, single concentration, set 2. Histone-lysine N-methyltransferase NSD2 (Homo sapiens), O96028. NSD2 peptide methylation, 120 min. inhibition, % at 12.5 µM. 0.54% of 310,000 active. AID 743445, 2014; in the data active means inhibition above about 50%
# Glyco luc inh: increase of ERlucT glycosylation luciferase signal, primary screen, N-linked glycosylation inhibitor project, D54 ERlucT cells, luminescence, set 2; D54 ERlucT glycosylation luciferase reporter, 24 h; percent of 100 nM tunicamycin response; reporter increase, % at 12.5 µM; 0.23% of 360,000 active;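 active means mean luciferase reporter signal, scaled so untreated is 0 and the glycosylation-blocking control 100, at or above a set limit in every replicate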;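 further: luciferase carries N-glycosylation sites so blocking glycosylation raises the light; 0% = median of neutral control wells and 100% = median of 100 nM tunicamycin wells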
# MITF TRPM1 inh: inhibitors of MITF-dependent TRPM1 promoter reporter, primary screen, cell-based, SK-MEL-5, single point, luciferase; SK-MEL-5 TRPM1 promoter luciferase, 24 h; inhibition, % at 12.5 µM; 0.83% of 330,000 active; AID 488899, 2010;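 active means mean inhibition across replicates of 60% or more, whatever share of single replicates reaches that level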
# MITF act: activators of MITF-driven TRPM1 promoter reporter, primary screen, cell-based, SK-MEL-5, luciferase, single point; activation, % at 12.5 µM; 0.75% of 300,000 active; AID 588334, 2011; SK-MEL-5 TRPM1-promoter luciferase, 24 h; % of positive control, neutral wells = 0;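 active means mean activation of at least 80% with every replicate also reaching 80%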;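 further: 0% = neutral control wells and 100% = parthenolide positive control wells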
# Alpha artifact: AlphaScreen signal interference with preloaded methylated product, dose response, artefact control for NSD2 inhibitor project, biochemical, cherry-picked samples. AlphaScreen artifact counterscreen, preloaded methylated H4 peptide. shares compounds with NSD2 HMT inh. AC35, µM (titrated, usually from 10 µM), inactives show top-dose activity change, negative = signal loss. 9.4% of 1,500 active; call rule not given here
# * hit, by the source's call; nt = no result given; + = active, no number.
SMILES,Wnt act,PfHsp90 yeast 2,NSD2 HMT inh,Glyco luc inh,MITF TRPM1 inh,MITF act,Alpha artifact
CCOc1ccccc1/C=N/NC(=O)c1nnn(-c2nonc2N)c1CN1CCC(C)CC1,-3,-17,83*,4,-22,22,-9%
CCN1CCC(CNCc2cn(-c3ccc(OC)cc3)nc2-c2ccccc2Cl)C1 (stereo unspecified),-3,13,75*,-3,12,-11,-4%
CCN1CCN(Cc2nc(N)nc(Nc3ccc(C)c(C)c3)n2)CC1,nt,nt,95*,0,3,0,4%
COc1ccc(-c2cc(NC=O)c3ncc(-c4ccc(OC)c(OC)c4)n3c2)cc1,-1,nt,1,12,nt,nt,nt
COc1ccc(-c2csc(Nc3ccc(S(=O)(=O)Nc4cc(C)on4)cc3)n2)cc1C,1,7,63*,0,10,-15,-2%
Cc1cc(NCc2ccccc2)cc(=O)n1Cc1ccccc1,nt,nt,-11,nt,nt,nt,nt
O=C(NCc1ccco1)Nc1cccc([N+](=O)[O-])c1,0,-6,52*,0,4,-2,-1%
O=C(NNC(=S)Nc1ccccc1)c1ccco1,nt,-38,119*,0,-4,8,-3%
O=C(Nc1ccccc1N1CCOCC1)c1cccc(F)c1,1,29,-2,-1,4,0,nt
COc1ccc(-c2csc(NC(=O)CSc3nnc4c(C)cc5ccccc5n34)n2)cc1,nt,nt,6,nt,nt,nt,nt
Cc1ccc(S(=O)(=O)N2CCN(C(=O)C(F)(F)F)C2c2ccc(N(C)C)cc2)cc1 (stereo unspecified),1,-10,122*,1,nt,nt,-3%
Cc1cc(-c2ccc(C)c(S(=O)(=O)N3CCN(c4ccccn4)CC3)c2)on1,-2,-4,131*,0,-6,1,-3%
O=C(c1cc(-c2ccccc2)on1)N1CCCC1,nt,-4,-3,-11,-70,80,nt
O=C(O)c1ccccc1NS(=O)(=O)c1ccc2ccccc2c1,4,-45,52*,1,0,-3,-1%
NC(=O)c1cc2ccc(O)cc2oc1=Nc1ccccc1,15,29,1,-11,-39,45,nt
COc1ccc(-n2c(C)cc(/C=C/c3nc(O)c([N+](=O)[O-])c(=O)[nH]3)c2C)cc1,-1,-12,33,3,-7,6,nt
CCN(C(=O)COC(=O)c1ccc([N+](=O)[O-])o1)C1CCCCC1,-1,nt,69*,0,22,-20,-4%
COc1ccc(-c2csc(N(CCCN(C)C)C(=O)c3ccccc3C)n2)cc1,-2,28,17,-9,9,nt,nt
COc1cc(NC(=O)c2cccc([N+](=O)[O-])c2)ccc1NC(=O)c1ccco1,-3,-52,1,-1,-13,14,nt
N#Cc1cc(-c2ccccc2)cnc1Sc1ccc(Cl)cc1,-2,-12,112*,-2,-13,17,7%
CSc1nnc2c(n1)OC=Nc1ccccc1-2,nt,11,67*,0,21,-19,-5%
COc1cc2c(C#N)c(N3CCCC3)nc(N)c2c(N)n1,1,10,68*,1,6,-1,-2%
Cc1c(CN(C)C)c2c(n1Cc1ccccc1)C(=O)c1ccccc1-2,nt,-7,93*,1,-23,25,5.7µM*
CC(=O)N(/N=C1\Sc2ccccc2C1=O)c1ccccc1C,nt,nt,56*,-3,-3,2,-10%
COc1ccccc1OCCOc1ccc(/C=C2\C(=N)N3N=C(S(C)(=O)=O)SC3=NC2=O)cc1,0,-37,71*,-1,-13,11,-7%
SMILES,Wnt act,PfHsp90 yeast 2,NSD2 HMT inh,Glyco luc inh,MITF TRPM1 inh,MITF act,Alpha artifact
CCN(CC)CCCNc1ccc2ncn3c4ccc(O)cc4c(=O)c1c23,11,8,64*,81*,52,-53,-3%
CCCCCCCNC(=O)C1(CC2CC(c3cccc(Br)c3)=NO2)CCN(C(=O)Cc2ccc(F)cc2)CC1 (stereo unspecified),nt,-26,nt,-5,9,-8,nt
Cc1cccc(C(=O)NCC(=O)OCc2nnc(-c3ccccc3)o2)c1,7,18,+,1,-10,12,-1%
Cc1ccc(C(=O)Nc2ccc(CC(=O)O)cc2)o1,nt,nt,126*,1,12,-8,-3%
Nc1c(C(=O)OCC2CCCO2)c2nc3ccccc3nc2n1C1CCCCC1 (stereo unspecified),-5,1,76*,7,15,-6,-7%
CC(=O)N1CC(C)Oc2ccc(S(=O)(=O)Nc3ccc(Cl)cn3)cc21 (stereo unspecified),3,-2,2,1,-5,5,nt
CN(C(=O)Nc1ccc(Cl)cc1Cl)C1CCCC1,8,-2,-1,1,-77,73,nt
Cc1ccc(-n2c(C)cc(C(=O)COc3cccnc3[N+](=O)[O-])c2C)cc1,-1,18,3,-15,43,-44,nt
Cc1ccc(O)c(NC(=O)c2cc3nc4c(c(C(F)(F)F)n3n2)CCc2ccccc2-4)c1,nt,8,70*,1,-13,12,-4%
CC12CC3(C)CC(C)(C1)CC(C(=O)NC1=NCCS1)(C2)C3,nt,9,121*,0,-17,12,-4%
CN1OC[C@@H]2CN(Cc3ccc4c(c3)OCO4)[C@H](c3ccc(-n4ccnc4)cc3)C[C@@H]21,1,nt,nt,nt,nt,nt,nt
COc1ccc(NC2CCCN(C(=O)c3ccccc3N3CCOCC3)C2)cc1OC (stereo unspecified),-2,-8,72*,2,2,-1,1%
CCc1ccc(N2C(=O)C3C(C2=O)N2CCCN2C3c2ccccc2)cc1 (stereo unspecified),2,-5,64*,2,4,nt,0%
COc1ccccc1Cc1c(-c2ccc(Cl)cc2)nc2ccc(C)cn12,3,nt,nt,nt,nt,nt,nt
Cc1ccc(Cn2c(SCC(=O)N3CC(=O)Nc4ccccc43)nc3ccccc3c2=O)cc1,-3,6,60*,-2,5,-6,-1%
Cc1cc(C)n(CC(O)COc2c(C)cccc2C)n1 (stereo unspecified),-3,-1,55*,1,17,-14,4%
CC(C)CNC(=O)OCc1cn(Cc2cccc(Cl)c2)nn1,nt,nt,-2,nt,nt,nt,nt
